Data: the supplement of paper PMC12024424
Counter-ions that a name gives are not always drawn.

test system: Staphylococcus aureus Sa2 (MRSA, cystic fibrosis isolate); experiment: growth reduction vs untreated control (viable cell count); higher = stronger antibacterial activity; extreme values may be limits of the assay; conditions: 0.1 mM; 24 h
Experimental: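 Single-dose screen of the MedChem Express Drug Repurposing Library (0.1 mM, 1% DMSO) against planktonic MRSA S. aureus Sa2 (CF isolate) in TSB in 96-well plates, 37 °C aerobic, 24 h. Assays were run in triplicate and repeated twice.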

**Q.** Which growth reduction does the source give for `c1ccc2c(c1)Sc1ccccc1N2CC1CN2CCC1CC2` (stereo not drawn) [Mequitazine] here?
**A.** 96%

**Q.** How did the growth reduction turn out when `Cc1cc2c(C(C)C)c(O)c(O)c(C=O)c2c(O)c1-c1c(C)cc2c(C(C)C)c(O)c(O)c(C=O)c2c1O` [Gossypol] was run?
**A.** 100%

**Q.** How did the growth reduction turn out when `CC[C@H](C)C1O[C@]2(C=C[C@@H]1C)C[C@@H]1C[C@@H](C/C=C(\C)[C@@H](O[C@H]3C[C@H](OC)[C@@H](O[C@H]4C[C@H](OC)[C@H](NC)[C@H](C)O4)[C@H](C)O3)[C@@H](C)/C=C/C=C3\CO[C@@H]4[C@H](O)C(C)=C[C@@H](C(=O)O1)[C@]34O)O2` (stereo partly drawn) [Emamectin (Benzoate)] was run?
**A.** 100%

**Q.** `Cc1cc2c(C(C)C)c(O)c(O)c(C=O)c2c(O)c1-c1c(C)cc2c(C(C)C)c(O)c(O)c(C=O)c2c1O` [(R)-(-)-Gossypol acetic acid] was tested. Which growth reduction did it give?
**A.** 100%

**Q.** With `Fc1ccc(C(OCCN2CCN(CCCc3ccccc3)CC2)c2ccc(F)cc2)cc1` [Vanoxerine (dihydrochloride)] as the molecule, how does the growth reduction read?
**A.** 99%

**Q.** `O=C(CNC(=O)c1ccc(C2=NOC(c3cc(Cl)cc(C(F)(F)F)c3)(C(F)(F)F)C2)c2ccccc12)NCC(F)(F)F` (stereo not drawn) [Afoxolaner] was tested. Which growth reduction did it give?
**A.** 98%

**Q.** `COc1cccc2c1cc([N+](=O)[O-])c1c(C(=O)O)cc3c(c12)OCO3` [Aristolochic acid A] was tested. Which growth reduction did it give?
**A.** 100%

**Q.** Which growth reduction does the source give for `O=c1c2ccccc2[se]n1-c1ccccc1` [Ebselen] here?
**A.** 100%

**Q.** How did the growth reduction turn out when `O=c1[nH]c2ccccc2n1C1CCN(CCCC(c2ccc(F)cc2)c2ccc(F)cc2)CC1` [Pimozide] was run?
**A.** 98%

**Q.** Which growth reduction does the source give for `Cc1cc2c(C(C)C)c(O)c(O)c(C=O)c2c(O)c1-c1c(C)cc2c(C(C)C)c(O)c(O)c(C=O)c2c1O` [Gossypol (acetic acid)] here?
**A.** 100%

**Q.** Which growth reduction does the source give for `CCNC1=Nc2ccc(Cl)cc2C(C)(c2ccccc2)O1` (stereo not drawn) [Etifoxine] here?
**A.** 100%

**Q.** With `O=C(O)c1nn(Cc2ccc(Cl)cc2Cl)c2ccccc12` [Lonidamine] as the molecule, how does the growth reduction read?
**A.** 90%

**Q.** With `C[S+]([O-])CCCCN=C=S` (stereo not drawn) [Sulforaphane] as the molecule, how does the growth reduction read?
**A.** 100%
